Source: a collection of fitness landscapes (doi:10.1016/j.celrep.2020.107928)
The full ranking holds about 81,000 sequences; the median of “one-hybrid fitness for binding NBS DNA” is about -0.1, and the highest 2% start at about 0.36. This is one part of a sample in which the highest values are shown more often than they occur.

B1: Caulobacter ParB omega fusion; a variant is named by its letters at X, in order, B8GW30 (parent)
chain: MESVVVGEPGMSEGRRGLGRGLSALLGEVDAAPAQAPGEQLGGSREAPIEILQRNPDQPRRTFREEDLEDLSNSIREKGVLQPILVRPSPDTAGEYQIVAGERAWRAAQRAGLKTVPIMVRELDDLAVLEIGIIENVQRADLNVLEEALSYKVLMEKFERTQENIAQTIGKSXSHVANXMRLLXLPDEVQSYLVSGELTAXHARAIAAAADPVALAKQIIEGGLSVRETEALARKAPNLSAGKSKGGRPPRVKDTDTQALESDLSSVLGLDVSIDHRGSTGTLTITYATLEQLDDLCNRLTRGI

Variants of: B1
Assay: one-hybrid fitness for binding NBS DNA (the Noc-binding site; scaled: cognate 1, non-cognate 0); higher = stronger binding
Conditions: with NBS DNA site
Summary of the method: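 Bacterial one-hybrid selection in E. coli USO rpoZ- hisB- pyrF- with a HIS3 reporter carrying the site 19 bp from the promoter, screening Caulobacter ParB libraries with four specificity codons randomised (NNS). Cells grew 48 hours at 37°C on M9-minus-histidine plus 0.1 mM IPTG and 5 mM 3-AT. Plasmids before and after selection were Illumina-sequenced, three replicate libraries pooled, and variants under 10 reads dropped. Fitness is the log change in variant-to-wild-type read ratio, rescaled to cognate 1, non-cognate 0.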

| Variant | one-hybrid fitness for binding NBS DNA |
| --- | --- |
| AMAG | ≤ 0.2 |
| PRCC | ≤ 0.2 |
| MKRL | ≤ 0.2 |
| GLHC | ≤ 0.2 |
| WTLT | ≤ 0.2 |
| YTVE | ≤ 0.2 |
| QTKY | 0.658 |
| QTVY | ≤ 0.2 |
| QANY | ≤ 0.2 |
| QKNY | 0.26 |
| QAKY | 0.531 |
| QMKY | 0.516 |
| QKKY | 0.498 |
| QMVY | ≤ 0.2 |
| QAVY | ≤ 0.2 |
| QTIY | ≤ 0.2 |
| QKVY | ≤ 0.2 |
| QMPY | ≤ 0.2 |
| VVSE | ≤ 0.2 |
| LAWC | ≤ 0.2 |
| RNCT | ≤ 0.2 |
| SKAC | ≤ 0.2 |
| MVPR | ≤ 0.2 |

| Variant | one-hybrid fitness for binding NBS DNA |
| --- | --- |
| EELK | ≤ 0.2 |
| TSEY | ≤ 0.2 |
| HMMA | ≤ 0.2 |
| CPSC | ≤ 0.2 |
| TSCN | ≤ 0.2 |
| GRQR | ≤ 0.2 |
| QLKY | 0.46 |
| QLHY | ≤ 0.2 |
| QLVY | ≤ 0.2 |
| KCDL | ≤ 0.2 |
| SRHH | ≤ 0.2 |
| QQAA | 0.347 |
| QQIA | ≤ 0.2 |
| QQLA | 0.294 |
| QQPA | ≤ 0.2 |
| QQQA | 0.357 |
| QQNA | 0.421 |
| QQDA | 0.25 |
| QQHA | 0.384 |
| QQSA | 0.37 |
| QQVA | 0.271 |
| QQKA | 0.628 |
| PRNE | ≤ 0.2 |

| Variant | one-hybrid fitness for binding NBS DNA |
| --- | --- |
| MSCY | ≤ 0.2 |
| IKIS | ≤ 0.2 |
| QDWF | ≤ 0.2 |
| TRTG | ≤ 0.2 |
| QQWA | 0.212 |
| QQYA | 0.303 |
| QQGA | 0.388 |
| QQFA | 0.201 |
| QQCA | 0.291 |
| QQRA | 0.606 |
| RKKR | 0.768 |
| RKVR | 0.478 |
| RPVR | 0.204 |
| RKKF | ≤ 0.2 |
| RKKM | 0.269 |
| RCVR | 0.349 |
| TEPD | ≤ 0.2 |
| QDCL | ≤ 0.2 |
| HRYR | ≤ 0.2 |
| TRVS | ≤ 0.2 |
| YRVR | ≤ 0.2 |
| HRVR | ≤ 0.2 |
| TRKS | 0.437 |

| Variant | one-hybrid fitness for binding NBS DNA |
| --- | --- |
| YCKR | ≤ 0.2 |
| PRKR | 0.4 |
| HRKR | 0.395 |
| YRKR | 0.377 |
| PRVR | ≤ 0.2 |
| TRKP | ≤ 0.2 |
| PCKR | 0.205 |
| GNLD | ≤ 0.2 |
| ICLR | ≤ 0.2 |
| DVLD | ≤ 0.2 |
| AEAG | ≤ 0.2 |
| IGGG | ≤ 0.2 |
| AHLT | ≤ 0.2 |
| ARVR | ≤ 0.2 |
| TRKR | 0.799 |
| TRKN | 0.212 |
| ARKR | 0.364 |
| ARYR | ≤ 0.2 |
| TRVR | 0.215 |
| KFSD | ≤ 0.2 |
| ETGL | ≤ 0.2 |
| QTIR | 0.499 |
| QTID | ≤ 0.2 |

| Variant | one-hybrid fitness for binding NBS DNA |
| --- | --- |
| QPPR | ≤ 0.2 |
| QTPR | 0.42 |
| QTPD | ≤ 0.2 |
| QTPN | ≤ 0.2 |
| QTIN | ≤ 0.2 |
| QSPR | 0.27 |
| QCPR | 0.37 |
| FWRC | ≤ 0.2 |
| SYKP | ≤ 0.2 |
| HILC | ≤ 0.2 |
| CLQI | ≤ 0.2 |
| NVRS | ≤ 0.2 |
| IVEG | ≤ 0.2 |
| QSQG | ≤ 0.2 |
| QPRG | ≤ 0.2 |
| QCRG | 0.451 |
| QRAG | 0.37 |
| QRQG | 0.366 |
| QCQG | ≤ 0.2 |
| QRFG | 0.249 |
| QPGG | ≤ 0.2 |
| QCAG | ≤ 0.2 |
| QCGG | ≤ 0.2 |

| Variant | one-hybrid fitness for binding NBS DNA |
| --- | --- |
| QRGG | 0.367 |
| QSRG | 0.319 |
| PYIE | ≤ 0.2 |
| ACCM | ≤ 0.2 |
| VPMR | ≤ 0.2 |
| STTV | ≤ 0.2 |
| THKV | ≤ 0.2 |
| IMSF | ≤ 0.2 |
| GCVM | ≤ 0.2 |
| QRRG | 0.483 |
| QRDG | ≤ 0.2 |
| QMDG | ≤ 0.2 |
| QTDG | ≤ 0.2 |
| QTRG | 0.496 |
| QMRG | 0.391 |
| QTYG | ≤ 0.2 |
| QMYG | ≤ 0.2 |
| QRIG | ≤ 0.2 |
| QRNG | 0.381 |
| QCNG | ≤ 0.2 |
| QRYG | 0.312 |
| AHGY | ≤ 0.2 |
| VSQE | ≤ 0.2 |

| Variant | one-hybrid fitness for binding NBS DNA |
| --- | --- |
| EAKN | ≤ 0.2 |
| LLTW | ≤ 0.2 |
| AKGR | ≤ 0.2 |
| QLFF | ≤ 0.2 |
| YHKT | ≤ 0.2 |
| GRAV | ≤ 0.2 |
| LTWN | ≤ 0.2 |
| RRAN | 0.282 |
| RRFD | ≤ 0.2 |
| RPFS | ≤ 0.2 |
| RRFN | 0.23 |
| RSFS | 0.252 |
| RRAD | ≤ 0.2 |
| RRFH | 0.389 |
| RRAH | 0.406 |
| RRFS | 0.666 |
| RRFP | ≤ 0.2 |
| RCFS | 0.411 |
| RRFM | 0.266 |
